{
  "source": "PubChem BioAssay AID1851",
  "about": "(National Center for Advancing Translational Sciences (NCATS), 2009)",
  "note": "Values joined by “and” are separate entries in the source; they are usually repeats but may differ in a detail not shown here. Identical values can stand only once. Out of some 16,000 compounds screened, about 2,600 (16%) were called active. Inconclusive results (about 20%) are left out. Calls follow the shape of the dose curve; as a rule, active = well fitted curve in the direction sought with a large enough effect; inconclusive = small, poorly fitted or top-dose-only effect, or effect the other way; inactive = no such curve, though single readings can be large or run the other way. The list is a sample of the results. Some structures have more than one record in an assay (separate samples or runs), and their calls can disagree. % is scaled to controls: 0 for no effect and ±100 for the full control effect.",
  "data": [
    {"molecular_target": "Cytochrome P450 2D6 (Homo sapiens) (UniProt P10635)", "sequence (P10635 whole entry, looked up)": "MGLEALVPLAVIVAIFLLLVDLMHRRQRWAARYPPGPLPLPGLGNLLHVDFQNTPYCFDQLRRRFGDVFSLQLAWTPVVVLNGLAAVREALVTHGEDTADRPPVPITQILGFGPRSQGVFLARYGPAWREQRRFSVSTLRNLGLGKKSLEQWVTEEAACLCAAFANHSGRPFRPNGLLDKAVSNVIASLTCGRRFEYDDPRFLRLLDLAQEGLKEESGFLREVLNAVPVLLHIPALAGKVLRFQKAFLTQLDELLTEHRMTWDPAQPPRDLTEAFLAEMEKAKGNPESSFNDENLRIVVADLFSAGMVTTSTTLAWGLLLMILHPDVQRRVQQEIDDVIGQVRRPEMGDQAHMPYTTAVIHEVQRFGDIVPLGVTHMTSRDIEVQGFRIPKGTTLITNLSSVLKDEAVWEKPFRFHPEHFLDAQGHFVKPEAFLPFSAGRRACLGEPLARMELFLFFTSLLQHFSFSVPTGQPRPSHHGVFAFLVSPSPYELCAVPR", "assay": "Cytochrome panel assay with activity outcomes", "conditions": "recombinant CYP, pro-luciferin dealkylation, luminescence, p450-cyp2d6; series mostly up to 57.1 µM; activity, negative = inhibition: at the top concentration", "values": [
      {"smiles": "CC(C)(Oc1ccc(-c2cccc3ccccc23)cc1)C(=O)O", "activity, negative = inhibition": "11.3% [at 11.4 µM] (inactive)"},
      {"smiles": "CCSc1nc2ccccc2n1C(=O)/C=C\\c1ccc(OC)c(OC)c1", "activity, negative = inhibition": "-26.1% (inactive)"},
      {"smiles": "Nc1ccc(N(c2ccccc2)c2ccc(N)cc2)cc1", "AC50": "14.1 µM (active)"},
      {"smiles": "CCN(CC)C(=O)CSc1nnc(-c2cc3ccccc3cc2O)n1CC", "activity, negative = inhibition": "-4.31% (inactive)"},
      {"smiles": "Cc1cc2nnc(SCC(=O)N3CCN(c4ccccc4)CC3)n2c(N)n1", "activity, negative = inhibition": "3.62% (inactive)"},
      {"smiles": "CCN1C(=O)[C@H]2[C@H]3[C@H](O)[C@H](O)C/C(=N/NC(=O)OCc4ccccc4)[C@@H]3CC[C@@H]2C1=O", "activity, negative = inhibition": "10.8% [at 11.4 µM] (inactive)"},
      {"smiles": "C/C(=N\\NC(=O)C1CC1c1ccccc1)c1cccs1", "note": "(stereo unspecified)", "activity, negative = inhibition": "-24.3% (inactive)"},
      {"smiles": "CCOC(=O)Cn1c(-c2ccccc2)nc2ccccc2c1=O", "activity, negative = inhibition": "-14.6% (inactive)"},
      {"smiles": "C=CC(=O)NC(NC(=O)C=C)c1ccc(Br)cc1", "activity, negative = inhibition": "11% (inactive)"},
      {"smiles": "Cc1noc(C)c1C(=O)N1CCC2(CCCN(C(=O)Nc3cccc(F)c3)C2)CC1", "activity, negative = inhibition": "-6.3% (inactive)"},
      {"smiles": "CCCOc1ccc(C(=O)CCNc2ccc(C)c(Cl)c2)cc1", "activity, negative = inhibition": "-13.7% (inactive)"},
      {"smiles": "CC1(C)O[C@H]2[C@@H](O1)[C@@H](On1nnc3ccc(Cl)cc31)O[C@@H]2[C@@H]1COC(C)(C)O1", "activity, negative = inhibition": "-7.25% [at 11.4 µM] (inactive)"},
      {"smiles": "CCNc1ncc2nc(CCc3ccccc3)c(=O)n(Cc3ccc(F)cc3)c2n1", "activity, negative = inhibition": "2.94% (inactive)"},
      {"smiles": "CCCCNC(=O)NS(=O)(=O)c1cnccc1Sc1ccc(Cl)cc1", "activity, negative = inhibition": "16.8% (inactive)"},
      {"smiles": "O=C(N/N=C/c1c[nH]c2ccccc12)c1cc(-c2ccc(-c3ccccc3)cc2)n[nH]1", "activity, negative = inhibition": "-8.44% (inactive)"},
      {"smiles": "Nc1c2c(nc3ccccc13)CCCC2", "AC50": "5.01 µM (active) and inactive"},
      {"smiles": "Cn1c(=O)n(C)c2cc(/C=N/n3cnnc3)ccc21", "activity, negative = inhibition": "21.8% (inactive)"},
      {"smiles": "CCCS(=O)(=O)N1CCCC(C(=O)NCc2cccnc2)C1", "note": "(stereo unspecified)", "activity, negative = inhibition": "-1.8% (inactive)"},
      {"smiles": "O=C(N/N=C/c1ccco1)c1ccccn1", "activity, negative = inhibition": "-14.7% (inactive)"},
      {"smiles": "CC(=O)NCCc1ccc(O)c(O)c1", "activity, negative = inhibition": "-0.325% (inactive)"},
      {"smiles": "COCCn1c(=O)c(-c2ccccc2)nc2cnc(OC)nc21", "activity, negative = inhibition": "-10.7% (inactive)"},
      {"smiles": "O=C(Oc1ccc(C(=S)N2CCOCC2)cc1Br)c1cc(Cl)ccc1Cl", "activity, negative = inhibition": "-5.56% (inactive)"},
      {"smiles": "CCOC(=O)c1c(NC(C)=O)sc2c(OC)cccc12", "activity, negative = inhibition": "3.56% (inactive)"},
      {"smiles": "COc1ccc(CNc2ncncc2-c2cccnc2)c(OC)c1", "AC50": "15.8 µM (active)"},
      {"smiles": "CC(C)(C)COS(=O)OCC(C)(C)C", "activity, negative = inhibition": "-1.05% [at 11.4 µM] (inactive)"},
      {"smiles": "CCOC(=O)c1ccc(-c2ccc(/C=C(\\C#N)C(=O)NCC3CCCO3)o2)cc1", "note": "(stereo unspecified)", "activity, negative = inhibition": "-17.3% (inactive)"},
      {"smiles": "CC(=O)c1c(O)c(C)c(-c2ccccc2)n(-c2ccccc2)c1=O", "activity, negative = inhibition": "14.1% (inactive)"},
      {"smiles": "N#CCCn1c(=O)c(-c2cc(F)cc(F)c2)nc2cnc(Nc3ccccc3)nc21", "activity, negative = inhibition": "1.97% (inactive)"},
      {"smiles": "CN1C(C(=O)Nc2ccccn2)=C(O)c2ccccc2S1(=O)=O", "AC50": "inactive and 25.1 µM (active)"},
      {"smiles": "CN(C)c1nc(-c2ccccc2C(F)(F)F)nc2ccccc12", "AC50": "10 µM (active)"},
      {"smiles": "CC12c3ccccc3C(c3ccccc31)C1C(=O)N(Cc3cccnc3)C(=O)C12", "note": "(stereo unspecified)", "activity, negative = inhibition": "-16.3% (inactive)"},
      {"smiles": "COc1ccc(/C=C2/S/C(=N/N=C3\\CC4CCC3(C)C4(C)C)NC2=O)cc1", "note": "(stereo unspecified)", "activity, negative = inhibition": "-4.41% (inactive)"},
      {"smiles": "C/C(=N\\NC(=O)c1ccccc1C)c1ccc(NC(=O)c2cccs2)cc1", "activity, negative = inhibition": "-5.07% (inactive)"},
      {"smiles": "Nc1ncnc2c([C@@H]3O[C@@H](CO)[C@H](O)[C@@H]3O)nsc12", "activity, negative = inhibition": "-0.815% [at 11.4 µM] (inactive)"},
      {"smiles": "Cc1ccc(C)c(/C(O)=C2/C(=O)C(=O)N(CCN3CCOCC3)C2c2ccco2)c1", "note": "(stereo unspecified)", "activity, negative = inhibition": "19.6% (inactive)"},
      {"smiles": "Clc1ccc2c(c1)C(c1cccs1)=NNC(c1cccnc1)=N2", "AC50": "10 µM (active)"},
      {"smiles": "Cc1cc(Cl)ccc1OCC(=O)Nc1nc(N)nc(N)n1", "activity, negative = inhibition": "14% [at 11.4 µM] (inactive)"},
      {"smiles": "CCn1c(SCC(=O)Nc2sc3c(c2C#N)CCC(C(C)(C)C)C3)nnc1-c1ccco1", "note": "(stereo unspecified)", "activity, negative = inhibition": "-4.2% (inactive)"},
      {"smiles": "Cc1ccc(-c2ccc(/C=N/N3C(=O)C4C5C=CC(C6CC56)C4C3=O)o2)c([N+](=O)[O-])c1", "note": "(stereo unspecified)", "activity, negative = inhibition": "-12% (inactive)"},
      {"smiles": "C#CCOCCCC(=O)O", "activity, negative = inhibition": "15.7% [at 11.4 µM] (inactive)"},
      {"smiles": "COc1ccc(OCc2nnc(SCC(=O)N3c4ccccc4Sc4ccc(Cl)cc43)o2)cc1", "activity, negative = inhibition": "14.4% (inactive)"},
      {"smiles": "COc1ccc(CCC(C)NC2C3CC4CC(C3)CC2C4)cc1", "note": "(stereo unspecified)", "AC50": "3.55 µM (active)"},
      {"smiles": "O[C@H](CCCN1CCN(c2ncc(F)cn2)CC1)c1ccc(F)cc1", "activity, negative = inhibition": "-2.23% (inactive)"},
      {"smiles": "Cn1c(=S)c2[nH]c(SCCCc3ccccc3)nc2n(C)c1=O", "activity, negative = inhibition": "-0.099% [at 11.4 µM] (inactive)"},
      {"smiles": "O=C(O)c1cc(=O)cc(C(=O)O)[nH]1", "activity, negative = inhibition": "2.14% (inactive)"},
      {"smiles": "COC(=O)c1sccc1NC(=O)CSc1cc(Cl)ccc1Cl", "activity, negative = inhibition": "-7.42% (inactive)"},
      {"smiles": "Cc1noc(C)c1C(=O)N1CCC2(CC1)CN(c1ncccn1)C2", "activity, negative = inhibition": "4.38% (inactive)"},
      {"smiles": "COc1ccc(NC(=O)N(C2CCCCC2)C(C)c2cccnc2)c(OC)c1", "note": "(stereo unspecified)", "activity, negative = inhibition": "-19.7% (inactive)"},
      {"smiles": "COC(=O)[C@@]1(Cc2ccc(F)cc2)[C@H]2c3cc(C(=O)N4CCCC4)n(Cc4ccc(OC(F)(F)F)cc4)c3C[C@H]2CN1C(=O)c1ccccc1", "activity, negative = inhibition": "-3.56% (inactive)"},
      {"smiles": "O=C(Cn1ccc([N+](=O)[O-])n1)NCc1cccs1", "activity, negative = inhibition": "-25.4% (inactive)"},
      {"smiles": "COC(=O)N1CCC2(CC1)CN(C(=O)Nc1cccc(C#N)c1)C2", "activity, negative = inhibition": "0.446% (inactive)"},
      {"smiles": "Cc1ccc(-c2csc3ncnc(NCCN4CCOCC4)c23)cc1", "AC50": "2.82 µM (active)"},
      {"smiles": "CCOC(=O)C1CCCN(c2ncnc3c2cnn3-c2ccc(Cl)cc2)C1", "note": "(stereo unspecified)", "activity, negative = inhibition": "-5.44% (inactive)"},
      {"smiles": "CCC(=O)Nc1ccc(NC(=O)CSc2nnnn2-c2cccnc2)cc1C", "activity, negative = inhibition": "-3.22% (inactive)"},
      {"smiles": "Cc1nc2c(ccc3nc(NC(=O)c4ccc5c(c4)OCCO5)sc32)s1", "activity, negative = inhibition": "-17.3% (inactive)"},
      {"smiles": "CCCc1cc2c(n1CCc1ccc(Cl)cc1)C(C)C1CN(C(=O)c3ccccc3)C(C)(C(=O)OC)C21", "note": "(stereo unspecified)", "AC50": "5.01 µM (active)"},
      {"smiles": "COc1ccc(Cn2nnnc2C(c2ccccc2Cl)N2CCC(C(N)=O)CC2)cc1", "note": "(stereo unspecified)", "activity, negative = inhibition": "-14.7% (inactive)"},
      {"smiles": "COc1cccc(-c2cncnc2NCc2cccc(C)c2)c1", "AC50": "12.6 µM (active)"},
      {"smiles": "COc1cccc(-c2cc(NCc3ccc(OC)cc3OC)ncn2)c1", "AC50": "12.6 µM (active)"},
      {"smiles": "CC(=O)Nc1ccc(S(=O)(=O)NC(CC(=O)NCCCN2CCOCC2)C(C)C)cc1", "note": "(stereo unspecified)", "activity, negative = inhibition": "-17.2% (inactive)"},
      {"smiles": "Cc1cc(O)c(/C=N/Nc2cccc(Cl)c2)c(=O)o1", "AC50": "0.158 µM (active)"},
      {"smiles": "N#CCCn1c(=O)c(-c2ccc(F)cc2)nc2cnc(OCc3ccccc3)nc21", "activity, negative = inhibition": "8.49% (inactive)"},
      {"smiles": "COc1ccc(C(=O)N2CCC[C@@]3(CCN(C(=O)Nc4ccccc4)C3)C2)cc1", "activity, negative = inhibition": "8.36% (inactive)"},
      {"smiles": "O=C(Oc1oc(-c2ccco2)nc1C=Nc1ccc(Cl)cc1)c1ccco1", "activity, negative = inhibition": "6.95% (inactive)"},
      {"smiles": "Cn1ncc2c(Nc3cccc(C(=O)O)c3)ncnc21", "activity, negative = inhibition": "-22% (inactive)"},
      {"smiles": "CN(C)c1ccc(-c2nc(N3CCNCC3)c3ccccc3n2)cc1", "AC50": "12.6 µM (active)"},
      {"smiles": "CCCCCCCCC(=O)N/N=C/c1ccccn1", "activity, negative = inhibition": "-37.8% (inactive)"},
      {"smiles": "Nc1ccc(C(=O)NCC(=O)O)cc1", "activity, negative = inhibition": "2.31% [at 25.6 µM] (inactive)"},
      {"smiles": "Cc1ccc(NNS(=O)(=O)c2ccc(C)cc2)cc1", "AC50": "5.62 µM (active)"},
      {"smiles": "CC(=O)Nc1ccc(NCN2C(=O)C3C4CCC(C4)C3C2=O)cc1", "note": "(stereo unspecified)", "activity, negative = inhibition": "19.6% (inactive)"},
      {"smiles": "COC(=O)c1ccc(NC(=O)c2ccccc2)o1", "AC50": "inactive"}
    ]}
  ]
}
